In PubChem BioAssay AID1159580 (chemical genetic matrix, 2015):
Several values for one entry are separate records, joined by “and”; a condition that tells them apart may be missing. Identical values can stand only once. Among all 5,500 compounds or so, about 2,000 (36%) were called active. Inconclusive results (about 18%) are left out. Cut-off read from the data, not from the text of the source: active = normalized growth mostly below about 0.91 (no sharp cut-off); inconclusive = no clear call, values can overlap the other calls; inactive = mostly above about 0.92. The list shows a part of the results.

Test: chemical genetic growth profiling, strain panel (AID 1159580);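 note: tested at 20 µM; growth read once vehicle control cultures reached saturation at 30 °C; 1 = growth at the plate median or of vehicle wells; lower values mean less growth of the strain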
Settings: growth OD
[1] = S. cerevisiae deletion strains, locus YBR229C, strain ROT2, stronger effect = lower value
[2] = S. cerevisiae deletion strains, locus YDL101C, strain DUN1, stronger effect = lower value
[3] = S. cerevisiae deletion strains, locus YEL061C, strain CIN8, stronger effect = lower value
[4] = S. cerevisiae deletion strains, locus YGR078C, strain PAC10, stronger effect = lower value
[5] = S. cerevisiae deletion strains, locus YHR030C, strain SLT2, stronger effect = lower value
[6] = S. cerevisiae deletion strains, locus YHR087W, strain rtc3, stronger effect = lower value
[7] = S. cerevisiae deletion strains, locus YJL095W, strain BCK1, stronger effect = lower value
[8] = S. cerevisiae deletion strains, locus YJR043C, strain POL32, stronger effect = lower value
[9] = S. cerevisiae deletion strains, locus YJR075W, strain HOC1, stronger effect = lower value
[10] = S. cerevisiae deletion strains, locus YKL190W, strain CNB1, stronger effect = lower value
[11] = S. cerevisiae deletion strains, locus YLR039C, strain RIC1, stronger effect = lower value
[12] = S. cerevisiae deletion strains, locus YLR058C, strain SHM2 (second series), stronger effect = lower value
[13] = S. cerevisiae deletion strains, locus YLR085C, strain ARP6, stronger effect = lower value
[14] = S. cerevisiae deletion strains, locus YLR262C, strain YPT6, stronger effect = lower value
[15] = S. cerevisiae deletion strains, locus YML094W, strain GIM5, stronger effect = lower value
[16] = S. cerevisiae deletion strains, locus YMR219W, strain ESC1, stronger effect = lower value
[17] = S. cerevisiae deletion strains, locus YMR263W, strain SAP30, stronger effect = lower value
[18] = S. cerevisiae deletion strains, locus YMR307W, strain GAS1, stronger effect = lower value
[19] = S. cerevisiae deletion strains, locus YNL153C, strain GIM3, stronger effect = lower value
[20] = S. cerevisiae deletion strains, locus YNL298W, strain CLA4 (second series), stronger effect = lower value
[21] = S. cerevisiae deletion strains, locus YNL322C, strain KRE1, stronger effect = lower value
[22] = S. cerevisiae deletion strains, locus YNR030W, strain Alg12, stronger effect = lower value
[23] = S. cerevisiae deletion strains, locus YOL006C, strain TOP1, stronger effect = lower value
[24] = S. cerevisiae deletion strains, locus YPL055C, strain LGE1, stronger effect = lower value
[25] = S. cerevisiae deletion strains, locus YPL241C, strain CIN2, stronger effect = lower value
[26] = S. cerevisiae deletion strains, locus YPR135W, strain CTF4, stronger effect = lower value
[27] = S. cerevisiae deletion strains, locus YAL013W, strain DEP1, stronger effect = lower value
[28] = S. cerevisiae deletion strains, locus YDR150W, strain NUM1, stronger effect = lower value
[29] = S. cerevisiae strains, strain wild type, stronger effect = lower value

Measured: normalized growth

Nc1ccc(Oc2ccc(Cl)cc2C2CCCCC2)nc1
active: [1] 0.821 | [2] 0.897 | [3] 0.845 | [4] 0.855 | [5] 0.181 and 0.708 | S. cerevisiae deletion strains, locus YHR079C, strain IRE1, stronger effect = lower value 0.794 | S. cerevisiae deletion strains, locus YHR082C, strain KSP1, stronger effect = lower value 0.766 | [6] 0.702 | [8] 0.852 | S. cerevisiae deletion strains, locus YJR066W, strain TOR1, stronger effect = lower value 0.787 | [9] 0.689 | [10] 0.658 | [11] 0.386 | [12] 0.915 | [13] 0.451 | [14] 0.355 | [15] 0.636 | [16] 0.935 | [17] 0.824 | [18] 0.162 | [19] 0.905 | [20] 0.528 | [22] 0.601 | [23] 0.728 | [24] 0.745 | [25] 0.675 | S. cerevisiae deletion strains, locus YPL256C, strain CLN2, stronger effect = lower value 0.748 | [26] 0.365
inactive: S. cerevisiae deletion strains, locus YGR052W, strain FMP48, stronger effect = lower value 0.796 | [7] 0.849 | S. cerevisiae deletion strains, locus YKL171W, strain NNK1, stronger effect = lower value 0.889 | S. cerevisiae deletion strains, locus YKL203C, strain TOR2, stronger effect = lower value 0.92 | S. cerevisiae deletion strains, locus YLR113W, strain HOG1, stronger effect = lower value 0.705 | S. cerevisiae deletion strains, locus YNL207W, strain RIO2, stronger effect = lower value 0.918 | [21] 0.945 | S. cerevisiae deletion strains, locus YOR119C, strain RIO1, stronger effect = lower value 0.879 | S. cerevisiae deletion strains, locus YOR231W, strain MKK1, stronger effect = lower value 0.941

Cc1cc(Cl)ccc1Oc1ccc(N)cn1
active: [5] 0.486 | [10] 0.928 | [11] 0.541 | [13] 0.602 | [14] 0.544 | [26] 0.602
inactive: [27] 0.989 | [1] 0.977 | [2] 0.971 | [28] 0.898 | [3] 0.993 | [4] 0.984 | [6] 0.989 | [8] 0.977 | [9] 0.952 | [12] 0.986 | [15] 0.878 | [16] 0.992 | [17] 0.92 | S. cerevisiae deletion strains, locus YNL128W, strain TEP1, stronger effect = lower value 1 | [19] 0.99 | [20] 0.891 | [21] 1.01 | [22] 0.981 | [23] 0.938 | [24] 0.889 | [25] 0.917 | [29] 0.953

CC(=O)OC1CC(O)C(C)(C)C2CC(=O)C3(C)C(CCC4(C)C(c5ccoc5)OC(=O)C5OC543)C12C (stereo not given)
inactive: [27] 0.996 | S. cerevisiae deletion strains, locus YBR021W, strain FUR4, stronger effect = lower value 0.947 | [1] 0.994 | S. cerevisiae deletion strains, locus YCL029C, strain bik1, stronger effect = lower value 0.987 | S. cerevisiae deletion strains, locus YDL035C, strain GPR1, stronger effect = lower value 0.988 | S. cerevisiae deletion strains, locus YDL074C, strain BRE1, stronger effect = lower value 0.945 | [2] 0.992 | S. cerevisiae deletion strains, locus YDL134C, strain PPH21, stronger effect = lower value 1.02 | S. cerevisiae deletion strains, locus YDL185W, strain tfp1, stronger effect = lower value 0.995 | S. cerevisiae deletion strains, locus YDL192W, strain arf1, stronger effect = lower value 0.971 | S. cerevisiae deletion strains, locus YDR101C, strain arx1, stronger effect = lower value 0.974 | [28] 1.01 | S. cerevisiae deletion strains, locus YDR162C, strain NBP2, stronger effect = lower value 1.01 | S. cerevisiae deletion strains, locus YDR318W, strain mcm21, stronger effect = lower value 1.01 | S. cerevisiae deletion strains, locus YDR388W, stronger effect = lower value 0.998 | S. cerevisiae deletion strains, locus YDR502C, strain sam2, stronger effect = lower value 0.991 | [3] 1 | S. cerevisiae deletion strains, locus YER110C, stronger effect = lower value 0.985 | S. cerevisiae deletion strains, locus YER155C, strain BEM2, stronger effect = lower value 0.992 | S. cerevisiae deletion strains, locus YER167W, strain BCK2, stronger effect = lower value 0.996 | S. cerevisiae deletion strains, locus YGL078C, strain dbp3, stronger effect = lower value 0.968 | S. cerevisiae deletion strains, locus YGL086W, strain mad1, stronger effect = lower value 0.978 | S. cerevisiae deletion strains, locus YGL248W, strain PDE1, stronger effect = lower value 1.01 | S. cerevisiae deletion strains, locus YGR135W, strain pre9, stronger effect = lower value 1.02 | S. cerevisiae deletion strains, locus YGR229C, strain SMI1, stronger effect = lower value 0.998 | S. cerevisiae deletion strains, locus YGR252W, strain gcn5, stronger effect = lower value 1.04 | [5] 0.995 | S. cerevisiae deletion strains, locus YHR079C, strain IRE1 (second series), stronger effect = lower value 0.988 | S. cerevisiae deletion strains, locus YHR094C, strain hxt1, stronger effect = lower value 0.989 | S. cerevisiae deletion strains, locus YHR129C, strain ARP1, stronger effect = lower value 0.99 | S. cerevisiae deletion strains, locus YHR200W, strain rpn10, stronger effect = lower value 1.01 | S. cerevisiae deletion strains, locus YIL066C, strain RNR3, stronger effect = lower value 1.01 | S. cerevisiae deletion strains, locus YIL073C, strain SPO22, stronger effect = lower value 1.06 | S. cerevisiae deletion strains, locus YIL125W, strain kgd1, stronger effect = lower value 0.997 | S. cerevisiae deletion strains, locus YIR030C, strain dcg1, stronger effect = lower value 0.992 | [7] 1.03 | S. cerevisiae deletion strains, locus YJL134W, strain LCB3, stronger effect = lower value 0.988 | S. cerevisiae deletion strains, locus YJL168C, strain set2, stronger effect = lower value 0.995 | S. cerevisiae deletion strains, locus YJL187C, strain SWE1 (second series), stronger effect = lower value 0.996 | [8] 0.989 | [9] 1.01 | S. cerevisiae deletion strains, locus YKL009W, strain mrt4, stronger effect = lower value 0.931 | S. cerevisiae deletion strains, locus YKL068W, stronger effect = lower value 0.996 | S. cerevisiae deletion strains, locus YKL085W, strain MDH1 (second series), stronger effect = lower value 0.999 | S. cerevisiae deletion strains, locus YKL085W, strain MDH1, stronger effect = lower value 0.999 | S. cerevisiae deletion strains, locus YKR001C, strain vps1, stronger effect = lower value 1 | [11] 0.995 | S. cerevisiae deletion strains, locus YLR058C, strain SHM2, stronger effect = lower value 1 | S. cerevisiae deletion strains, locus YLR102C, strain apc9, stronger effect = lower value 0.996 | [14] 1.02 | S. cerevisiae deletion strains, locus YLR268W, strain sec22, stronger effect = lower value 0.96 | S. cerevisiae deletion strains, locus YLR330W, strain CHS5, stronger effect = lower value 1.01 | S. cerevisiae deletion strains, locus YLR342W, strain FKS1 (second series), stronger effect = lower value 1.01 | S. cerevisiae deletion strains, locus YLR371W, strain rom2, stronger effect = lower value 0.99 | S. cerevisiae deletion strains, locus YLR418C, strain cdc73, stronger effect = lower value 0.999 | S. cerevisiae deletion strains, locus YML016C, strain PPZ1, stronger effect = lower value 0.985 | S. cerevisiae deletion strains, locus YML032C, strain rad52, stronger effect = lower value 1.03 | S. cerevisiae deletion strains, locus YML124C, strain tub3, stronger effect = lower value 1 | S. cerevisiae deletion strains, locus YMR078C, strain ctf18, stronger effect = lower value 0.988 | S. cerevisiae deletion strains, locus YMR223W, strain ubp8, stronger effect = lower value 1.01 | [18] 0.971 | S. cerevisiae deletion strains, locus YNL067W, strain RPL9B, stronger effect = lower value 1.01 | S. cerevisiae deletion strains, locus YNL233W, strain BNI4, stronger effect = lower value 0.987 | S. cerevisiae deletion strains, locus YNL250W, strain rad50, stronger effect = lower value 0.989 | S. cerevisiae deletion strains, locus YNL271C, strain bni1, stronger effect = lower value 0.983 | S. cerevisiae deletion strains, locus YNL298W, strain CLA4, stronger effect = lower value 0.968 | S. cerevisiae deletion strains, locus YNL307C, strain MCK1, stronger effect = lower value 0.98 | [21] 0.999 | S. cerevisiae deletion strains, locus YNR052C, strain pop2, stronger effect = lower value 0.996 | [23] 0.972 | S. cerevisiae deletion strains, locus YOL012C, strain htz1 0.734 | S. cerevisiae deletion strains, locus YOL147C, strain pex11, stronger effect = lower value 0.989 | S. cerevisiae deletion strains, locus YOR061W, strain CKA2, stronger effect = lower value 0.991 | S. cerevisiae deletion strains, locus YOR069W, strain VPS5, stronger effect = lower value 0.985 | S. cerevisiae deletion strains, locus YOR136W, strain idh2, stronger effect = lower value 0.966 | S. cerevisiae deletion strains, locus YOR144C, strain elg1, stronger effect = lower value 0.996 | S. cerevisiae deletion strains, locus YOR184W, strain ser1, stronger effect = lower value 0.982 | S. cerevisiae deletion strains, locus YOR316C, strain cot1, stronger effect = lower value 0.992 | [24] 0.999 | S. cerevisiae deletion strains, locus YPR119W, strain clb2, stronger effect = lower value 0.992 | S. cerevisiae deletion strains, locus YPR141C, strain kar3, stronger effect = lower value 0.987 | S. cerevisiae deletion strains, locus YPR163C, strain tif3, stronger effect = lower value 1 | S. cerevisiae deletion strains, locus YPR167C, strain met16, stronger effect = lower value 0.985 | S. cerevisiae deletion strains, strain wtn01, stronger effect = lower value 0.958 | [29] 1
